From PubChem BioAssay (NCATS)
Inconclusive results are not listed. The source made the active and inactive calls. Calls come from the whole dose curve; as a rule, active = well fitted cell-killing curve with a large enough effect; inconclusive = small, poorly fitted or top-dose-only effect, or effect the other way; inactive = flat fitted curve, though single readings scatter.

Experiments:
Experiment in all cases: Primary qHTS to identify gynecologic anti-cancer compounds using libraries of approved drugs and bioactive compounds (AID 1345084); note: nearly all actives have a fitted effect of over 55% in size
CASKI = conditions: Gynecologic cancer cell panel viability, ATPlite luminescence, 48 h; series mostly up to 57.5 µM
Outline: (§1)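 Measured: luminescence after ATPlite addition (15 min, RT). Exposure: 48 h, 37 C, 5% CO2.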

Es-2 = conditions: Gynecologic cancer cell panel viability, ATPlite luminescence, 48 h; series mostly up to 57.5 µM
Outline: as §1

HeLa = conditions: Gynecologic cancer cell panel viability, ATPlite luminescence, 48 h; series mostly up to 57.5 µM
Outline: as §1

Hek293T = conditions: Gynecologic cancer cell panel viability, ATPlite luminescence, 48 h, control line for the selectivity index; series mostly up to 57.5 µM
Outline: as §1

JEG-3 = conditions: Gynecologic cancer cell panel viability, ATPlite luminescence, 48 h; series mostly up to 57.5 µM
Outline: as §1

OV90 = conditions: Gynecologic cancer cell panel viability, ATPlite luminescence, 48 h; series mostly up to 57.5 µM
Outline: as §1

PA-1 = conditions: Gynecologic cancer cell panel viability, ATPlite luminescence, 48 h; series mostly up to 57.5 µM
Outline: as §1

SKOV3 = conditions: Gynecologic cancer cell panel viability, ATPlite luminescence, 48 h; series mostly up to 57.5 µM
Outline: as §1

Tov-21-G = conditions: Gynecologic cancer cell panel viability, ATPlite luminescence, 48 h; series mostly up to 57.5 µM
Outline: as §1

Tov112D = conditions: Gynecologic cancer cell panel viability, ATPlite luminescence, 48 h; series mostly up to 57.5 µM
Outline: as §1

Measured: Potency

CCc1ccc(C(=O)C(C)CN2CCCCC2)cc1 (stereo not given)
inactive: CASKI | Es-2 | HeLa | Hek293T | JEG-3 | OV90 | PA-1 | SKOV3 | Tov-21-G | Tov112D

CN(C)C(=O)Nc1ccc(Cl)c(Cl)c1
inactive: CASKI | Es-2 | HeLa | Hek293T | JEG-3 | OV90 | PA-1 | SKOV3 | Tov-21-G | Tov112D

CCN1CCN(C(=O)N[C@@H](C(=O)N[C@@H]2C(=O)N3C(C(=O)O)=C(CSc4nnnn4C)CS[C@H]23)c2ccc(O)cc2)C(=O)C1=O
inactive: CASKI | Es-2 | HeLa | Hek293T | JEG-3 | OV90 | PA-1 | SKOV3 | Tov-21-G | Tov112D

COP(=O)(OC)OC(c1ccc(Cl)cc1)P(=O)(OC)OC (stereo not given)
inactive: CASKI | Es-2 | HeLa | Hek293T | JEG-3 | OV90 | PA-1 | SKOV3 | Tov-21-G | Tov112D

CCC(Cc1c(I)cc(I)c(N)c1I)C(=O)O (stereo not given)
inactive: CASKI | Es-2 | HeLa | Hek293T | JEG-3 | OV90 | PA-1 | SKOV3 | Tov-21-G | Tov112D

CCOc1cc(OCC)c(C(=O)CCC(=O)O)cc1OCC
inactive: CASKI | Es-2 | HeLa | Hek293T | JEG-3 | OV90 | PA-1 | SKOV3 | Tov-21-G | Tov112D

O=C1OC2(c3ccccc31)c1cc(Br)c(O)c(Br)c1Oc1c2cc(Br)c(O)c1Br
inactive: CASKI | Es-2 | HeLa | Hek293T | JEG-3 | OV90 | PA-1 | SKOV3 | Tov-21-G | Tov112D

CC1=C(C(=O)O)N2C(=O)[C@@H](NC(=O)[C@H](N)c3ccccc3)[C@H]2SC1
inactive: CASKI | Es-2 | HeLa | Hek293T | JEG-3 | OV90 | PA-1 | SKOV3 | Tov-21-G | Tov112D

COc1cc(C(=O)NCc2ccc(OCCN(C)C)cc2)cc(OC)c1OC
inactive: CASKI | Es-2 | HeLa | Hek293T | JEG-3 | OV90 | PA-1 | SKOV3 | Tov-21-G | Tov112D

CCCCCCCCCCCCCC(=O)OC(C)C
inactive: CASKI | Es-2 | HeLa | Hek293T | JEG-3 | OV90 | PA-1 | SKOV3 | Tov-21-G | Tov112D

COc1ccc(CCN(C)CCCN2CCc3cc(OC)c(OC)cc3CC2=O)cc1OC
inactive: CASKI | Es-2 | HeLa | Hek293T | JEG-3 | OV90 | PA-1 | SKOV3 | Tov-21-G | Tov112D

O=C(O)P(=O)(O)O
inactive: CASKI | Es-2 | HeLa | Hek293T | JEG-3 | OV90 | PA-1 | SKOV3 | Tov-21-G | Tov112D

C#C[C@]1(O)CC[C@H]2[C@@H]3[C@H](C)CC4=C(CCC(=O)C4)[C@H]3CC[C@@]21C
inactive: CASKI | Es-2 | HeLa | Hek293T | JEG-3 | OV90 | PA-1 | SKOV3 | Tov-21-G | Tov112D

Nc1ccc(S(=O)(=O)Nc2cnc3ccccc3n2)cc1
inactive: CASKI | Es-2 | HeLa | Hek293T | JEG-3 | OV90 | PA-1 | SKOV3 | Tov-21-G | Tov112D

O=C(O)CCNC(=O)c1ccccc1
inactive: CASKI | Es-2 | HeLa | Hek293T | JEG-3 | OV90 | PA-1 | SKOV3 | Tov-21-G | Tov112D

CC(=O)Nc1ncc([N+](=O)[O-])s1
inactive: CASKI | Es-2 | HeLa | Hek293T | JEG-3 | OV90 | PA-1 | SKOV3 | Tov-21-G | Tov112D

CCCc1ncc(C[n+]2ccccc2C)c(N)n1
inactive: CASKI | Es-2 | HeLa | Hek293T | JEG-3 | OV90 | PA-1 | SKOV3 | Tov-21-G | Tov112D

NS(=O)(=O)c1cc2c(cc1Cl)NC(CC1CCCC1)NS2(=O)=O (stereo not given)
inactive: CASKI | Es-2 | HeLa | Hek293T | JEG-3 | OV90 | PA-1 | SKOV3 | Tov-21-G | Tov112D

CC(C(=O)O)c1cccc(Oc2ccccc2)c1 (stereo not given)
inactive: CASKI | Es-2 | HeLa | Hek293T | JEG-3 | OV90 | PA-1 | SKOV3 | Tov-21-G | Tov112D

CCNC(=O)NCc1cccc(Cl)c1
inactive: CASKI | Es-2 | HeLa | Hek293T | JEG-3 | OV90 | PA-1 | SKOV3 | Tov-21-G | Tov112D

O=S(c1cc(Cl)cc(Cl)c1O)c1cc(Cl)cc(Cl)c1O
inactive: CASKI | Es-2 | HeLa | Hek293T | JEG-3 | OV90 | PA-1 | SKOV3 | Tov-21-G | Tov112D
